Whole data set: some 16,000 sequences, median “rpm ratio (pull-down/input)” near 0.94, cut for the highest 2% near 1.7. The entries come from a sample that favours the highest values as a whole.
These sequences were tested against T1, MBP-FoxP1dN (Mus musculus, UniProt P58462 326-579) (assay: PD-seq (MBP pull-down with sequencing); 20 mM Tris-HCl pH 7.5, 100 mM NaCl, 1.5 mM MgCl2, 0.4 uM protein, 0.1 uM dsDNA library, 30 min, room temperature, amylose pull-down; high values mean tight binding). Details: protein: recombinant; tags: His6-MBP; chain copies: 2; dsDNA, one strand shown.
T1 sequence: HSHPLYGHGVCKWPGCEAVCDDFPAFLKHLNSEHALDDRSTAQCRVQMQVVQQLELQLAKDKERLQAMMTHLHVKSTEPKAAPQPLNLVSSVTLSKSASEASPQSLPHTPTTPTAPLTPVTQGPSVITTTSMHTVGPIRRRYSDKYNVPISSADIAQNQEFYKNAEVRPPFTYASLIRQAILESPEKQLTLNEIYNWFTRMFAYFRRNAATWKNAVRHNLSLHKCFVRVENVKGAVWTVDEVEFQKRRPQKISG
Outline: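 Protein and DNA were mixed at 0.4 µM and 0.1 µM and held for 30 min at room temperature in Tris pH 7.5 buffer with NaCl and MgCl2; the protein was a His6-MBP-tagged, N-terminally truncated mouse FoxP3 or FoxP1 fragment from E. coli, and the DNA a Klenow-filled double-stranded degenerate library. Amylose resin captured the complexes, which were washed three times. Binding is read as reads-per-million enrichment of pull-down versus input after Illumina sequencing, with replicates pooled.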
“GATGATTGTTCTCCCAGCTGATGAATTTTTACTATCGAGTAAACAAATTTTCCTAATCTTTCTGTTCAAGCGCCATCTAC” was tested, and the binding signal was 1.1 RPM ratio (pull-down/input).
With “GATGATTGTTCTCCCAGCTGATGAATTACATTTATCGAGTAAACAAATTTTCCTAATCTTTCTGTTCAAGCGCCATCTAC” the binding signal was 1.52 RPM ratio (pull-down/input).
In the case of “GATGATTGTTCTCCCAGCTGATGAATTTGTTTTCTCGAGTAAACAAATTTTCCTAATCTTTCTGTTCAAGCGCCATCTAC”, the binding signal is reported as 2.32 RPM ratio (pull-down/input).
With “GATGATTGTTCTCCCAGCTGATGAATTTTCTAGCTCGAGTAAACAAATTTTCCTAATCTTTCTGTTCAAGCGCCATCTAC” the binding signal was 0.887 RPM ratio (pull-down/input).
With “GATGATTGTTCTCCCAGCTGATGAATTAGTGTTATCGAGTAAACAAATTTTCCTAATCTTTCTGTTCAAGCGCCATCTAC” the binding signal was 1.8 RPM ratio (pull-down/input).
With “GATGATTGTTCTCCCAGCTGATGAATTTGTTTCATCGAGTAAACAAATTTTCCTAATCTTTCTGTTCAAGCGCCATCTAC” the binding signal was 1.33 RPM ratio (pull-down/input).
For “GATGATTGTTCTCCCAGCTGATGAATTCTTATTATCGAGTAAACAAATTTTCCTAATCTTTCTGTTCAAGCGCCATCTAC”, the binding signal was 1.6 RPM ratio (pull-down/input).
In the case of “GATGATTGTTCTCCCAGCTGATGAATTCTCTCGCTCGAGTAAACAAATTTTCCTAATCTTTCTGTTCAAGCGCCATCTAC”, the binding signal is reported as 0.825 RPM ratio (pull-down/input).
“GATGATTGTTCTCCCAGCTGATGAATTTTTTTATTCGAGTAAACAAATTTTCCTAATCTTTCTGTTCAAGCGCCATCTAC” was tested, and the binding signal was 0.953 RPM ratio (pull-down/input).
“GATGATTGTTCTCCCAGCTGATGAATTCATACATTCGAGTAAACAAATTTTCCTAATCTTTCTGTTCAAGCGCCATCTAC” was tested, and the binding signal was 1.01 RPM ratio (pull-down/input).
For “GATGATTGTTCTCCCAGCTGATGAATTTAGGAGATCGAGTAAACAAATTTTCCTAATCTTTCTGTTCAAGCGCCATCTAC”, the binding signal was 0.968 RPM ratio (pull-down/input).
For “GATGATTGTTCTCCCAGCTGATGAATTTTACTGGTCGAGTAAACAAATTTTCCTAATCTTTCTGTTCAAGCGCCATCTAC”, the binding signal was 0.796 RPM ratio (pull-down/input).
In the case of “GATGATTGTTCTCCCAGCTGATGAATTTTGTAAATCGAGTAAACAAATTTTCCTAATCTTTCTGTTCAAGCGCCATCTAC”, the binding signal is reported as 1.5 RPM ratio (pull-down/input).
In the case of “GATGATTGTTCTCCCAGCTGATGAATTGTTGGTGTCGAGTAAACAAATTTTCCTAATCTTTCTGTTCAAGCGCCATCTAC”, the binding signal is reported as 1.8 RPM ratio (pull-down/input).
In the case of “GATGATTGTTCTCCCAGCTGATGAATTGGATAGCTCGAGTAAACAAATTTTCCTAATCTTTCTGTTCAAGCGCCATCTAC”, the binding signal is reported as 0.85 RPM ratio (pull-down/input).
In the case of “GATGATTGTTCTCCCAGCTGATGAATTGTTGGTTTCGAGTAAACAAATTTTCCTAATCTTTCTGTTCAAGCGCCATCTAC”, the binding signal is reported as 1.89 RPM ratio (pull-down/input).
For “GATGATTGTTCTCCCAGCTGATGAATTGCATTTATCGAGTAAACAAATTTTCCTAATCTTTCTGTTCAAGCGCCATCTAC”, the binding signal was 1.77 RPM ratio (pull-down/input).
“GATGATTGTTCTCCCAGCTGATGAATTCCCCTCTTCGAGTAAACAAATTTTCCTAATCTTTCTGTTCAAGCGCCATCTAC” was tested, and the binding signal was 0.821 RPM ratio (pull-down/input).
“GATGATTGTTCTCCCAGCTGATGAATTAGTCACCTCGAGTAAACAAATTTTCCTAATCTTTCTGTTCAAGCGCCATCTAC” was tested, and the binding signal was 0.877 RPM ratio (pull-down/input).
With “GATGATTGTTCTCCCAGCTGATGAATTATTTTGGTCGAGTAAACAAATTTTCCTAATCTTTCTGTTCAAGCGCCATCTAC” the binding signal was 1.35 RPM ratio (pull-down/input).
In the case of “GATGATTGTTCTCCCAGCTGATGAATTGTGAAAGTCGAGTAAACAAATTTTCCTAATCTTTCTGTTCAAGCGCCATCTAC”, the binding signal is reported as 1.01 RPM ratio (pull-down/input).
For “GATGATTGTTCTCCCAGCTGATGAATTTGATGTTTCGAGTAAACAAATTTTCCTAATCTTTCTGTTCAAGCGCCATCTAC”, the binding signal was 1.16 RPM ratio (pull-down/input).
With “GATGATTGTTCTCCCAGCTGATGAATTTTGTTGTTCGAGTAAACAAATTTTCCTAATCTTTCTGTTCAAGCGCCATCTAC” the binding signal was 2.84 RPM ratio (pull-down/input).
“GATGATTGTTCTCCCAGCTGATGAATTGGTATTATCGAGTAAACAAATTTTCCTAATCTTTCTGTTCAAGCGCCATCTAC” was tested, and the binding signal was 1.9 RPM ratio (pull-down/input).
With “GATGATTGTTCTCCCAGCTGATGAATTGCTATGCTCGAGTAAACAAATTTTCCTAATCTTTCTGTTCAAGCGCCATCTAC” the binding signal was 1.01 RPM ratio (pull-down/input).
“GATGATTGTTCTCCCAGCTGATGAATTATTTGACTCGAGTAAACAAATTTTCCTAATCTTTCTGTTCAAGCGCCATCTAC” was tested, and the binding signal was 1.07 RPM ratio (pull-down/input).
“GATGATTGTTCTCCCAGCTGATGAATTTATTACGTCGAGTAAACAAATTTTCCTAATCTTTCTGTTCAAGCGCCATCTAC” was tested, and the binding signal was 1.11 RPM ratio (pull-down/input).
For “GATGATTGTTCTCCCAGCTGATGAATTTACTAAGTCGAGTAAACAAATTTTCCTAATCTTTCTGTTCAAGCGCCATCTAC”, the binding signal was 1.29 RPM ratio (pull-down/input).
In the case of “GATGATTGTTCTCCCAGCTGATGAATTTGTAGTATCGAGTAAACAAATTTTCCTAATCTTTCTGTTCAAGCGCCATCTAC”, the binding signal is reported as 1.47 RPM ratio (pull-down/input).
With “GATGATTGTTCTCCCAGCTGATGAATTCGGGTTCTCGAGTAAACAAATTTTCCTAATCTTTCTGTTCAAGCGCCATCTAC” the binding signal was 0.806 RPM ratio (pull-down/input).
“GATGATTGTTCTCCCAGCTGATGAATTTCTGTGTTCGAGTAAACAAATTTTCCTAATCTTTCTGTTCAAGCGCCATCTAC” was tested, and the binding signal was 1.23 RPM ratio (pull-down/input).
With “GATGATTGTTCTCCCAGCTGATGAATTAGTTATATCGAGTAAACAAATTTTCCTAATCTTTCTGTTCAAGCGCCATCTAC” the binding signal was 1.07 RPM ratio (pull-down/input).
In the case of “GATGATTGTTCTCCCAGCTGATGAATTTGATATGTCGAGTAAACAAATTTTCCTAATCTTTCTGTTCAAGCGCCATCTAC”, the binding signal is reported as 1 RPM ratio (pull-down/input).
“GATGATTGTTCTCCCAGCTGATGAATTGGTTGTATCGAGTAAACAAATTTTCCTAATCTTTCTGTTCAAGCGCCATCTAC” was tested, and the binding signal was 1.3 RPM ratio (pull-down/input).

Source: PMC12820563, “FoxP3 forms a head-to-head dimer in vivo and stabilizes its multimerization on adjacent microsatellites”
